# Measurements published in PMC7819943, “Rice protein-binding microarrays: a tool to detect cis-acting elements near promoter regions in rice”.
# The full ranking holds about 35,000 sequences; the median of “fluorescence intensity (a.u.)” is about 10,000, and the highest 2% start at about 52,000. For the sample, the highest values were picked, then their nearest neighbours and some sequences at random.
# Biological target: T1, OsWOX13 (Oryza sativa, UniProt Q5QMM3 1-267)
# T1 sequence: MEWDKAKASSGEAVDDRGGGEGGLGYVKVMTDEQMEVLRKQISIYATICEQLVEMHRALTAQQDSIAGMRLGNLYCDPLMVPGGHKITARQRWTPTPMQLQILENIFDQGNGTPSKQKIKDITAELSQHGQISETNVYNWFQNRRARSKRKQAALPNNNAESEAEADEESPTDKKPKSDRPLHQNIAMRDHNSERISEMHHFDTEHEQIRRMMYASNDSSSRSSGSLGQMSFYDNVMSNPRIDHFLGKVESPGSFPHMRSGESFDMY
# Assay: protein-binding microarray (RPBM); PBS, 2% BSA, 51.3 ng/ul salmon testes DNA, 50 uM zinc acetate, 200 nM TF, 25 C, 1 h; high values mean tight binding
# Conditions: protein: recombinant; tags: N-terminal polyhistidine and DsRed monomer fusion (pET32a); label: CyDye5-dUTP incorporated in the synthesized complementary strand; 3' TTTTT single-stranded linker to array surface; dsDNA, one strand shown
# Outline: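 The binding signal is fluorescence intensity per array feature (arbitrary units). Readings came from an Axon 4000B scanner after a washed, 2% BSA-blocked, double-stranded custom Agilent array had been incubated for 1 h at 25 °C with 200 nM protein and 50 µM zinc acetate. The protein was a Ni–NTA-purified transcription factor fused N-terminally to polyhistidine and DsRed, expressed in E. coli BL21-CodonPlus.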
row,Sequence,binding signal
1,ATTACATTGACTAATAGATGATTTAGAGCTAATAGTGGGCCGGAGTCACCTAGTGCAG,25200 fluorescence intensity (a.u.)
2,GAATAACAGACATATCATATTTGTTGCCTCCTGGTGGCTACGGAGTCACCTAGTGCAG,7840 fluorescence intensity (a.u.)
3,CCTCCTGTTAACTCGTATCACCTCCCTCCCTCACTGAACCCGGAGTCACCTAGTGCAG,7850 fluorescence intensity (a.u.)
4,GTCACATCATTCTAATTTCAATTAAACTTCAAATTTTGGCCGGAGTCACCTAGTGCAG,12900 fluorescence intensity (a.u.)
5,TTAAAATTATTTTATAATTAATATTTATTATTATTATTAGCGGAGTCACCTAGTGCAG,12400 fluorescence intensity (a.u.)
6,GTTGATTTAATTATGGTTAACCTCTCACAGTAATCCGGGTCGGAGTCACCTAGTGCAG,64800 fluorescence intensity (a.u.)
7,CCTGATTGCGTGTTGATTTGACAATATGGTGCTACAGTAACGGAGTCACCTAGTGCAG,54300 fluorescence intensity (a.u.)
8,TTGATTGTGTGCAACTGACTTTGTCCCCGTTCTATAATATCGGAGTCACCTAGTGCAG,8250 fluorescence intensity (a.u.)
9,GTGATTGACTGATTGTGTGATTGTGTGAAGTGTATTGGTTCGGAGTCACCTAGTGCAG,65000 fluorescence intensity (a.u.)
10,TCTCGCTTCTGCCACTGCTGGCTGTGCTGCTTCCCTAGCTCGGAGTCACCTAGTGCAG,65100 fluorescence intensity (a.u.)
11,ACTGATTGCTGTTGGTCATTCCCGGGCCAGTCCCCACTCCCGGAGTCACCTAGTGCAG,52400 fluorescence intensity (a.u.)
12,GCTTGACTAACATATTCTGTTGGATTGCTACCGCGCCATGCGGAGTCACCTAGTGCAG,7150 fluorescence intensity (a.u.)
13,AGTGATTAGTAGCAGCAGAAAGAGTGGAAGATTTAGAGGACGGAGTCACCTAGTGCAG,17800 fluorescence intensity (a.u.)
14,TATAATTGATCTTTGTAGTTATTTTGTTGCATACATAAGACGGAGTCACCTAGTGCAG,29100 fluorescence intensity (a.u.)
15,TTCTGCTGCACCTAATTAATTAAATTTCCCCGCTATAATTCGGAGTCACCTAGTGCAG,11300 fluorescence intensity (a.u.)
16,TTTTAAATTTAAAATAATTAAAACTCAATTAATAATTTGTCGGAGTCACCTAGTGCAG,31300 fluorescence intensity (a.u.)
17,TGTGTGTGTTTTAATTAATTAACATTTATATAAATATGAACGGAGTCACCTAGTGCAG,14100 fluorescence intensity (a.u.)
18,TGCTCAATCACACACACACACGCGTGTAATATTAAGATTTCGGAGTCACCTAGTGCAG,10500 fluorescence intensity (a.u.)
19,ATTATTATAAATTATTTCCTCCGTTTCACAATGTAAGTCACGGAGTCACCTAGTGCAG,5530 fluorescence intensity (a.u.)
20,GGTAATTGATTATGCACCTGATCTAGATACATGTACAGCTCGGAGTCACCTAGTGCAG,61800 fluorescence intensity (a.u.)
21,ACATTCATATTGATGTTAATGATTCTAGACATATATATCTCGGAGTCACCTAGTGCAG,4710 fluorescence intensity (a.u.)
22,GGGCCGTGATTGATTTGCTGGCGTGTGTGATTTTCAGCTGCGGAGTCACCTAGTGCAG,62900 fluorescence intensity (a.u.)

row,Sequence,binding signal
1,TATTATTTATTTTGTTTGTGATTTGCTTTGTTATTAATAGCGGAGTCACCTAGTGCAG,8380 fluorescence intensity (a.u.)
2,GTAACGGGATGATTGAAGCTACAACGAGAATGGCAACGTCCGGAGTCACCTAGTGCAG,22200 fluorescence intensity (a.u.)
3,TGATAGATGGAAAATAAATTGGTAAAATTAGTAGATGGGACGGAGTCACCTAGTGCAG,39700 fluorescence intensity (a.u.)
4,ATTGATCAATCGATCAATCCCTCCTTCCCCATCCAATCCTCGGAGTCACCTAGTGCAG,4160 fluorescence intensity (a.u.)
5,AGCTAAATCTGTGATTGCCGTTGCATCTAGCCACGTCGTCCGGAGTCACCTAGTGCAG,14600 fluorescence intensity (a.u.)
6,TAGTTATATTTGATTATCTTGCGAACCTATATATAATATGCGGAGTCACCTAGTGCAG,5250 fluorescence intensity (a.u.)
7,TTTAAGATCATGATTAACATGACATTGAAGCATTACCACGCGGAGTCACCTAGTGCAG,5610 fluorescence intensity (a.u.)
8,ACTAGTATTAAATTGACTATAAATGATTTGGAGTTAGTAGCGGAGTCACCTAGTGCAG,26300 fluorescence intensity (a.u.)
9,TTGATTGGGTCTGTGGTGGAACAGGACGATCATACATCACCGGAGTCACCTAGTGCAG,21000 fluorescence intensity (a.u.)
10,TTTAGATTGCTAAACACACATGTATATATAAGTTTTATTTCGGAGTCACCTAGTGCAG,5900 fluorescence intensity (a.u.)
11,ACGTAATTATAGCTTATTTTGTTATGAGTTATTTTATCACCGGAGTCACCTAGTGCAG,24500 fluorescence intensity (a.u.)
12,CTTCAATAATTAATTTATATTGTACTAATATGTTTGTAAACGGAGTCACCTAGTGCAG,17900 fluorescence intensity (a.u.)
13,AAAATTAAATTGATGGTATTACTAGCATTAATTAGCCACTCGGAGTCACCTAGTGCAG,62800 fluorescence intensity (a.u.)
14,AAGTCTAATTAATCCATCATTAGCAAATGTTTATTGTAGCCGGAGTCACCTAGTGCAG,26700 fluorescence intensity (a.u.)
15,ATAAAATAAATGATAATTACATAAATTTCTTTAAATAAGACGGAGTCACCTAGTGCAG,10900 fluorescence intensity (a.u.)
16,GCTTAAATTAATATACCTGAACCGGCGAGCATTTAAATTTCGGAGTCACCTAGTGCAG,5370 fluorescence intensity (a.u.)
17,TAGATGATTGCACTAGATTTTGCTTTGTGTACTTATTGAACGGAGTCACCTAGTGCAG,32900 fluorescence intensity (a.u.)
18,ATATAACAGTTTATTCACAAATTATTTTCCGTTTGCAAATCGGAGTCACCTAGTGCAG,6830 fluorescence intensity (a.u.)
19,CCACGCCAATTAGCATCCCACGTTTCGCCTTTGATTGTGGCGGAGTCACCTAGTGCAG,10600 fluorescence intensity (a.u.)
20,CCCGTGGCTCGACTTGATGGCGTGGAGAATGGACGAGTACCGGAGTCACCTAGTGCAG,6970 fluorescence intensity (a.u.)
21,ACTCCACACACTGATCAACACTAATCAGCATGTACATTTGCGGAGTCACCTAGTGCAG,4090 fluorescence intensity (a.u.)
